Experimental data from PubChem BioAssay (NCI).
Several values for one entry are separate records, joined by “and”; a condition that tells them apart may be missing. Equal entries are not always repeated. Compounds without any hit were thinned out: in the full panel of roughly 83,000, 20% have a hit.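 96-well plates, one dose, 48 hours. Percent growth reported; active if below 10.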 Activity calls are given as the source filed them.

Tests used:
Assay in all cases: NCI-60 one-dose screen, 48 h (100 = growth as untreated, 0 = no growth, -100 = all killed)
Conditions in all cases: 10 µM
DU-145 prostate = test system: DU-145 prostate
K-562 leukemia = test system: K-562 leukemia
MALME-3M melanoma = test system: MALME-3M melanoma
MDA-MB-231 breast = test system: MDA-MB-231 breast
RXF 393 renal = test system: RXF 393 renal
SF-268 CNS = test system: SF-268 CNS
SF-295 CNS = test system: SF-295 CNS
SF-539 CNS = test system: SF-539 CNS
UACC-257 melanoma = test system: UACC-257 melanoma
M14 melanoma = test system: M14 melanoma

SMILES	growth (DU-145 prostate)	growth (K-562 leukemia)	growth (MALME-3M melanoma)	growth (MDA-MB-231 breast)	growth (RXF 393 renal)	growth (SF-268 CNS)	growth (SF-295 CNS)	growth (SF-539 CNS)	growth (UACC-257 melanoma)	growth (M14 melanoma)
S=C=NCCc1ccccc1	44.5% (inactive)	20.4% (inactive)	88.7% (inactive)	38.4% (inactive)	31.5% (inactive)	58.2% (inactive)	115% (inactive)	29.1% (inactive)	88.5% (inactive)	
CC[C@@]1(O)C[C@H](OC2CC(N(C)C)C(O)C(C)O2)c2c(cc3c(c2O)C(=O)c2c(O)ccc(O)c2C3=O)[C@H]1C(=O)OC (some centres undefined)	-77.8% (active)	-73.7% (active)	-87.4% (active)	-70.9% (active)	-66.3% (active)	-61% (active)	-81.5% (active)	-88.5% (active)	-67.7% (active)	-93.1% (active)
Cn1c(O)c(N=O)c(=O)n(C)c1=O	98.1% (inactive) and 106% (inactive)	94.1% (inactive) and 95.2% (inactive)	99.1% (inactive) and 107% (inactive)	107% (inactive) and 101% (inactive)	107% (inactive) and 115% (inactive)	92.8% (inactive) and 97.5% (inactive)	102% (inactive) and 93.7% (inactive)	102% (inactive) and 90.7% (inactive)	99.3% (inactive) and 95.7% (inactive)	111% (inactive) and 102% (inactive)
O=c1[nH]c2ccccc2n1C1CCN(CCCC(c2ccc(F)cc2)c2ccc(F)cc2)CC1	56.7% (inactive) and 53.3% (inactive)	-62.4% (active) and -55.3% (active)	-8.01% (active) and -56.3% (active)	40% (inactive) and 45.2% (inactive)	52.9% (inactive) and -40.4% (active)	23.6% (inactive) and 70.8% (inactive)	6.63% (active) and 25.3% (inactive)	77.3% (inactive) and -66.9% (active)	-27.7% (active) and 24.7% (inactive)	14.9% (inactive)
O=C1CCC(=O)N1SC(Cl)(Cl)Cl	120% (inactive)	95.3% (inactive)	118% (inactive)	113% (inactive)	108% (inactive)	109% (inactive)	117% (inactive)	109% (inactive)	110% (inactive)	108% (inactive)
O=C(O)c1cc(Cc2ccc(O)c(C(=O)O)c2)ccc1O (tested in a mixture with another compound)	83% (inactive)	68.5% (inactive)	89.6% (inactive)	66.8% (inactive)	39.6% (inactive)	76.9% (inactive)	13.3% (inactive)	79.2% (inactive)	60.5% (inactive)	80.5% (inactive)
NNc1ccccc1	98.4% (inactive)	19.5% (inactive)	118% (inactive)	89.8% (inactive)	123% (inactive)	82.6% (inactive)	80.5% (inactive)	99.3% (inactive)	107% (inactive)	46.6% (inactive)
CC12OOC(c3ccccc31)c1c2ccc2ccccc12 (centres undefined)	-95.3% (active)	-82.8% (active)	-88.4% (active)	49.7% (inactive)	67.3% (inactive)	43.1% (inactive)	82.5% (inactive)	83% (inactive)	-17% (active)	-7.71% (active)
O=C1C(=O)c2ccccc2-c2ccccc21	-100% (active)	-37.4% (active)	-93.6% (active)	-39% (active)	-93.2% (active)	-88.7% (active)	-97.4% (active)	-92.7% (active)	-95.6% (active)	-83.8% (active)
ClCc1ccc2ccccc2n1	102% (inactive)	72.3% (inactive)	97.6% (inactive)	102% (inactive)	95.5% (inactive)	80.5% (inactive)	87.3% (inactive)	106% (inactive)	104% (inactive)	84.7% (inactive)
CC(C)C1(NC(=O)C2CC3c4cccc5[nH]cc(c45)CC3N(C)C2)OC2(O)C3CCCN3C(=O)C(Cc3ccccc3)N2C1=O (centres undefined)	104% (inactive)	69.8% (inactive)	98.8% (inactive)	86.9% (inactive)	96.6% (inactive)	93.1% (inactive)	106% (inactive)	98.8% (inactive)	93.7% (inactive)	103% (inactive)
N#CCc1ccccc1	113% (inactive)	98.3% (inactive)	111% (inactive)	98.4% (inactive)	111% (inactive)	93.4% (inactive)	104% (inactive)	96.5% (inactive)	103% (inactive)	98.5% (inactive)
O=[P+](O)c1ccccc1	121% (inactive)	103% (inactive)	119% (inactive)	112% (inactive)	115% (inactive)	103% (inactive)	109% (inactive)	104% (inactive)	101% (inactive)	100% (inactive)
CN(CCCl)c1ccc(/C=C/C2=[N+](C)c3ccccc3C2(C)C)cc1	28.9% (inactive)	26.9% (inactive)	23.5% (inactive)	21.1% (inactive)	82.3% (inactive)	31.8% (inactive)	45.5% (inactive)	14.4% (inactive)	30.8% (inactive)	37.4% (inactive)
COc1cc(/C=C/[N+](=O)[O-])cc(Br)c1OC	66.5% (inactive)	4.74% (active)	98.1% (inactive)	7.14% (active)	-80.5% (active)	32% (inactive)	78.3% (inactive)	28.5% (inactive)	-13.2% (active)	-72.1% (active)
CC(C)c1cc([N+](=O)[O-])cc([N+](=O)[O-])c1O	110% (inactive)	119% (inactive)	137% (inactive)	99.7% (inactive)	102% (inactive)	102% (inactive)	99% (inactive)	101% (inactive)	115% (inactive)	99.7% (inactive)
NC(Cc1ccccc1)c1ccccc1 (centres undefined)	117% (inactive) and 120% (inactive)	108% (inactive) and 94.4% (inactive)	106% (inactive) and 109% (inactive)	102% (inactive) and 95% (inactive)	105% (inactive) and 109% (inactive)	106% (inactive) and 103% (inactive)	102% (inactive) and 104% (inactive)	103% (inactive) and 97.2% (inactive)	106% (inactive) and 95.4% (inactive)	95.1% (inactive) and 94% (inactive)
COc1cc([C@@H]2c3cc4c(c(O)c3C[C@H]3COC(=O)[C@@H]32)OCO4)cc(OC)c1OC	-28.2% (active)	7.73% (active)	40.4% (inactive)	21% (inactive)	14.3% (inactive)	21.5% (inactive)	-22.2% (active)	-18% (active)	57.5% (inactive)	-66.3% (active)
O=[N+]([O-])c1ccc(N(CCO)CCO)c2c1no[n+]2[O-]	-44.5% (active)	-55.9% (active)	-38.2% (active)	-12% (active)	-21.4% (active)	-17.6% (active)	-23.2% (active)	-59.8% (active)	12.1% (inactive)	-32.4% (active)
COc1cc(/C=C(/C)[N+](=O)[O-])ccc1O	21.7% (inactive) and 17.1% (inactive)	2.31% (active) and 1.66% (active)	40% (inactive) and 1.16% (active)	66.3% (inactive) and 50.5% (inactive)	-57.5% (active) and -94.8% (active)	47.5% (inactive) and 87.3% (inactive)	99.2% (inactive)	57.2% (inactive) and 20.3% (inactive)	18.2% (inactive) and -56% (active)	39.6% (inactive)
CC1CCC2(OC1)OC1C(O)C3C4CCC5CC(OC6OC(CO)C(OC7OC(CO)C(O)C(OC8OCC(O)C(O)C8O)C7OC7OC(CO)C(O)C(OC8OC(CO)C(O)C(O)C8O)C7O)C(O)C6O)C(O)CC5(C)C4CCC3(C)C1C2C (centres undefined)	-100% (active)	-100% (active)	14.8% (inactive)	-70.2% (active)	-71.6% (active)	-39.7% (active)	-77.9% (active)	-53.3% (active)	-85.7% (active)	62.9% (inactive)
C=C1C(=O)O[C@@H]2C[C@@H](C)[C@@H]3C=CC(=O)[C@@]3(C)[C@@H](O)[C@H]12	-100% (active)	-56.9% (active)	-76.6% (active)	-63.2% (active)	1.51% (active)	-45% (active)	-35.8% (active)	-73.3% (active)	1.25% (active)	-64.8% (active)
O=[N+]([O-])c1ccc(N2CCOCC2)c2c1no[n+]2[O-]	6.63% (active)	-29.6% (active)	-12.6% (active)	34.3% (inactive)	-31.4% (active)	4.58% (active)	20.5% (inactive)	-22.3% (active)	41% (inactive)	0.168% (active)
Oc1ccccc1-c1ccccc1	103% (inactive) and 113% (inactive)	93.2% (inactive) and 97.2% (inactive)	99.1% (inactive) and 106% (inactive)	95% (inactive)	99% (inactive) and 106% (inactive)	98% (inactive) and 104% (inactive)	105% (inactive) and 112% (inactive)	103% (inactive)	97.6% (inactive) and 97.1% (inactive)	113% (inactive)
C/C(=C\c1ccc(Cl)c(Cl)c1)[N+](=O)[O-]	8.46% (active) and 104% (inactive)	0.843% (active) and 78.6% (inactive)	-55.4% (active) and 105% (inactive)	-26.3% (active) and 101% (inactive)	-91.7% (active) and 100% (inactive)	-19.1% (active) and 102% (inactive)	94.5% (inactive)	96.3% (inactive) and 100% (inactive)	-88.8% (active)	-86.8% (active) and 95% (inactive)
